Shown are actives, neighbours in structure and some others; about 31% of the full set was active somewhere.
CYP2C19 activ: cytochrome P450 2C19 (human) activation; P33261; recombinant CYP2C19, luciferin-H EGE luminescence; stronger effect = higher value; 0 = fully inhibited enzyme, 1 = untreated enzyme; activation factor at 5 µM; 96,000 tested, under 10 active; AID 1025;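 active means activation factor of at least 2 at 5 µM in the primary screen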;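 further: 0 = wells with 2.5 mM tranylcypromine and 1 = vehicle-only wells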
Target sequence (P33261 whole entry, looked up): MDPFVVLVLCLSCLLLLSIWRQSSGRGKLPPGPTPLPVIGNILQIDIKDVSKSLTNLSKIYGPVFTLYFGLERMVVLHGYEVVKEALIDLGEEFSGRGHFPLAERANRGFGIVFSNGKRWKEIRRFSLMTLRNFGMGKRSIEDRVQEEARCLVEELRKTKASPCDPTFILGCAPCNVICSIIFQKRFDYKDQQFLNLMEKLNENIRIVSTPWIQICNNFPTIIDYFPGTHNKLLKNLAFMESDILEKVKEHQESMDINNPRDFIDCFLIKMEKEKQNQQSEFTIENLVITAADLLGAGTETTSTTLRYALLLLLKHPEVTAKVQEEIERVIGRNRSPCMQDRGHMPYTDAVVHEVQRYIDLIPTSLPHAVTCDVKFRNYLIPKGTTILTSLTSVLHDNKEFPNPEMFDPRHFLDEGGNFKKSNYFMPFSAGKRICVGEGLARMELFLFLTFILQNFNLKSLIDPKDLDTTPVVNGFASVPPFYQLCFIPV
CYP2C9 activ: increases human cytochrome P450 2C9 activity | activation factor at 5 µM | recombinant CYP2C9, luciferin-H conversion, luminescence; stronger effect = higher value; factor 1 = untreated enzyme, 0 = blocked | P11712 | hit rate 1.4% among 96,000;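 active means activation factor of 2 or more for CYP2C9 at a 5 µM dose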;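 further: 0 = sulfaphenazole-blocked wells and 1 = vehicle-only wells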
CYP2C19 inh: blocks human cytochrome P450 2C19; CYP2C19 Supersomes, luciferin-H EGE luminescence, 30 min; inhibition, % at 5 µM; hit rate 21% among 96,000; AID 778;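 active means CYP2C19 inhibition above a set limit at 5 µM in the primary screen, cut at about 50% in these data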;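 further: plate controls were negative control wells for no effect and 2.5 mM tranylcypromine positive control for full effect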
CYP2C9 inh: human CYP2C9 inhibition | P11712 | hit rate 20% among 96,000 | AID 777 | CYP2C9 Supersomes, luciferin-H conversion, luminescence | inhibition, % at 5 µM;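 active means blocking of liver enzyme CYP2C9 beyond about 50% at 5 µM, limit read from the data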
An asterisk follows results filed as active.

SMILES	CYP2C19 activ	CYP2C9 activ	CYP2C19 inh	CYP2C9 inh
CCCCc1nc2sc3c(c2c(=O)[nH]1)CCC3	0.8	1	16.7	3.7
CC1(C)Cc2c(ccc3ccccc23)-c2nnc(-c3cccnc3)n21	1.1	1.3	-7.7	-32.0
CC(=O)Nc1ccc(OC(=O)c2cc([N+](=O)[O-])ccc2Cl)cc1	1	1.6	1.6	-58.5
O=C(Nc1ccccc1)c1ccncc1	0.8	1.1	16.3	-11.7
O=c1oc2cc(O)ccc2c2c1CCCC2	0.8	2.6*	20.2	-164.5
CSc1nc(-c2ccccc2)nc(N)c1C(C)=O	0.6	0.4	38.4	62.7*
O=C(CN(Cc1ccco1)C(=O)CNS(=O)(=O)c1ccccc1)NCc1ccccc1	0.4	0.7	60.8*	27.2
O=C(Nc1cccnc1)c1ccc(Cl)c(S(=O)(=O)N2CCCCCC2)c1	0.1	0.1	87.8*	85.4*
NC(=O)C1(N2CCCCC2)CCN(C(=O)CSc2nc3ccccc3s2)CC1	0.2	0.2	78.1*	79.1*
COc1cc(-c2nnc(CSc3nc4ccccc4s3)o2)cc(OC)c1OC	0.5	0.3	52.8*	65.4*
Cc1c(Cl)cccc1NC(=O)CCN1CCCCCC1	0.7	1	32.4	2.9
CCCn1nnc(NC(=O)c2ccccc2Br)n1	0.9	1.3	9.9	-32.0
O=S(=O)(NCCCN1CCN(c2ccccc2F)CC1)c1cccc2cccnc12	0.4	2.3*	55.3*	-134.6
O=C(Nc1ccnc(-c2cccnc2)n1)c1ccc(Cl)c(Cl)c1	0.8	0.6	24.8	41.3
N=c1ccccn1CC(O)COc1ccccc1 (stereo unspecified)	1	1.1	4.1	-7.2
c1ccc(-n2cccc2CNC2CCCCC2)cc1	0.7	1.1	29.4	-14.0
CC(C(=O)NCc1cccs1)N1C(=O)c2ccccc2C1=O (stereo unspecified)	0.8	0.8	23.6	23.5
O=C(c1cccs1)n1nc(-c2ccco2)nc1SCc1ccccc1	0.8	0.8	20.8	24.1
CN(C)S(=O)(=O)N1CCN(Cc2ccccc2)CC1	0.1	0.8	92.9*	24.9
COC(=O)c1c(C(=O)OC)c2cc(C)ccn2c1Cl	0.5	0.5	46.7	54.1*
COc1ccc(CNC(=O)c2csnn2)cc1	0.5	1	52.3*	3.7
C=CCn1c(N)c(C(=O)NCc2ccco2)sc1=S	0.4	0.4	59.7*	64.0*
Cn1nc(-c2ccccc2)c(C(O)c2ccccc2C(F)(F)F)c1Cl (stereo unspecified)	0.6	0.8	35.5	19.7
COc1ccc(OC)c(NC(=O)c2ccccc2NS(=O)(=O)c2cccc3cccnc23)c1	0.2	0.1	76.9*	92.1*
CCNC(=O)CSc1nc2ccccc2c(=O)n1OC	1.2	1.1	-24.7	-6.8
SMILES	CYP2C19 activ	CYP2C9 activ	CYP2C19 inh	CYP2C9 inh
CC(NS(=O)(=O)c1ccc(Br)cc1)C(c1cccs1)N1CCN(C)CC1 (stereo unspecified)	0	1	100.4*	-1.5
O=c1c2ccccc2sn1-c1ccccc1	0.6	0.3	44.2	74.8*
CCCc1cc(=O)[nH]c(SCC(=O)N(Cc2ccccc2)C(C)C)n1	0.3	0.2	67.7*	85.0*
CC(c1ccccc1F)n1cc(C(=O)NCc2ccncc2)nn1 (stereo unspecified)	0.5	0.3	53.6*	69.1*
CC(=O)N1c2c(cc(Br)cc2S(=O)(=O)NCc2ccc3c(c2)OCO3)CC1C (stereo unspecified)	0.1	1.8	86.1*	-82.7
O=S(=O)(Cc1ccccc1)N1CCCC1	0.7	1.1	31.4	-11.0
O=c1c2ccccc2sn1-c1ccc(S(=O)(=O)N2CCCC2)cc1	0.9	0.2	14.6	75.3*
CCOc1ccc2nc(SCC(=O)c3ccc(C)s3)sc2c1	0.5	0.9	51.3*	11.9
Cc1ccc(Nc2nc(CSc3nnnn3-c3ccccc3)cs2)cc1	0.6	1.7	35.3	-68.1
O=S(=O)(Nc1nc2ccccc2s1)c1ccc(Cl)s1	0.3	0	65.4*	95.4*
CCOC(=O)C1CCN(C(=O)CSc2nnc(-c3ccco3)n2-c2ccccc2)CC1	0.5	0.5	53.1*	53.9*
C/C(=N\N=C\c1ccccc1)c1nnn(-c2nonc2N)c1C	0.7	0.6	25.4	38.6
CN1CCN(C(=O)CN(Cc2ccc(Cl)cc2)S(C)(=O)=O)CC1	0.3	1	69.3*	0.3
CC1(C(=O)OCC(=O)c2c[nH]c3ccccc23)CC1(Cl)Cl (stereo unspecified)	0	0.1	96.8*	85.2*
Cc1ccc2c(c1)cc1c(=O)[nH]ncn12	1.1	1.2	-11.5	-20.7
N#Cc1c(N)oc(-c2ccc3c(c2)OCO3)c1-c1ccc2c(c1)OCO2	0	0.1	95.6*	86.8*
Cc1ccc(S(=O)(=O)N(CC(=O)NCCSc2ccccn2)c2cc(C)cc(C)c2)cc1	0.6	0.2	41.6	79.3*
Cc1ccc(-c2nn(-c3ccccc3)cc2C2SCC(=O)N2Cc2ccccc2)o1 (stereo unspecified)	0.9	0.5	8.5	45.2
Cc1cc(NC(=O)COC(=O)c2cc(S(=O)(=O)N3CCOCC3)ccc2N2CCCCC2)no1	0.9	0.8	12.5	18.3
CC(C)(C)c1[nH]nc2c1C(C1C=CCCC1)C(C#N)=C(N)O2 (stereo unspecified)	0.6	0.5	36.0	48.4
COc1ccc(-c2nc3cc(NC(=O)Cc4ccc(OC)c(OC)c4)ccc3o2)cc1	0.4	0.4	57.0*	55.3*
CC(=O)c1cc2c(cc1NC(=O)CCNC(=O)c1ccccc1Cl)OCO2	0.4	0.3	60.2*	73.9*
CCC(=O)N1CCc2cc(S(=O)(=O)NC(Cc3ccccc3)C(=O)NC3CCCCC3C)ccc21 (stereo unspecified)	0.6	0.5	39.9	49.7
Cc1sc(NC(=O)Cn2nc(C(F)(F)F)cc2C)c(C(=O)OC(C)C)c1C	0.8	0.4	18.2	61.9*
CC(C)(C)n1nnnc1C(c1ccccc1)N1CCc2ccccc2C1 (stereo unspecified)	0.5	0.6	53.7*	36.5
SMILES	CYP2C19 activ	CYP2C9 activ	CYP2C19 inh	CYP2C9 inh
O=C(/C=C/c1ccccc1)CC(O)(c1ccccc1)C(F)(F)C(F)F (stereo unspecified)	0.5	0.6	45.5	43.0
Cc1ccc(C(=O)N(c2ccccn2)C(C)c2ccco2)cc1C (stereo unspecified)	0.6	0.8	41.1	22.1
CCC(C)(C)c1nnc(NC(=O)c2ccc([N+](=O)[O-])cc2)s1	1	1	-4.8	3.3
COc1ccc(C(=O)N2CCN(Cc3cc(OC)c(O)c(OC)c3)CC2)cc1OC	0.9	0.9	12.9	8.5
COCCn1c(SCC(=O)N2CCC(C)CC2)nc2ccccc2c1=O	0.6	0.6	44.1	39.2
COc1ccc(C)cc1S(=O)(=O)Nc1ccccc1	0.8	0.6	23.9	38.2
O=C(NC1CCCCC1)N(CCO)Cc1cc2cc3c(cc2[nH]c1=O)OCCO3	1	0.5	2.7	53.2*
O=C(Cn1cccc1C(=O)c1ccccc1)NCc1ccccc1	0.6	1.2	42.1	-15.7
COc1ccc(S(=O)(=O)Cc2ccc(C(=O)NCCc3ccc(S(N)(=O)=O)cc3)o2)cc1	1	0.6	1.9	44.1
CCC(C)(C)n1nnnc1C(c1cccnc1)N1CCN(c2cccc(C(F)(F)F)c2)CC1 (stereo unspecified)	0.2	0.4	80.5*	57.9*
